This passage reports median seed-adjusted z-score results from PubChem BioAssay AID1347426 (Functional Genomics Laboratory (NCATS/FGL), 2020).

About 1,400 (4.5%) of roughly 31,000 sequences were called active.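 The calls were made as follows: active = median seed-adjusted z-score above 1 or below -1; inactive = the rest.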 The full list was thinned out, with actives kept by preference.

This assay is described as follows: Novel Modifiers of Survival Motor Neuron (SMN) Protein: Gene Identification via Genome-wide siRNA Screen. The note with it: HEK293T SMN2-luciferase reporter, siRNA knockdown, 72 h; actives lie on both sides. In a few lines:
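Each of three siRNAs per gene is reverse-transfected (1 pmol) into reporter HEK293T cells whose luciferase output tracks SMN protein level. After 72 h culture, ONE-Glo luminescence is control-normalized, log10-transformed and MAD-standardized; Common Seed Analysis deprioritizes seed-driven hits.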
For AGAUAGAAAUUGACUUUGATT against BRD3, the median seed-adjusted z-score is 0.633 (inactive). With GCAGAUGUAUAAGAAGGCATT against RRM2 the figure was -3.84 (active); with GAGAAGAAGUUCUUAAGGATT against ALKBH8, -0.487 (inactive); with GCUGCUAUUUGAUAGACCATT against HNRNPM, 0.499 (inactive). With GCAUGAGUGUUGAUAGGUATT against AGTR2, the median seed-adjusted z-score is 0.204 (inactive).

In the case of GAUCCGUUGGUGCAUGAAATT against ABHD2, the median seed-adjusted z-score is -1.21 (active). As for GCCUUUGACCUGUCAGUGUTT against ASMT, the median seed-adjusted z-score was -0.322 (inactive). On to UGGAGUAAAUAGUUCUAAUTT against UBE2V1, for which the median seed-adjusted z-score was 0.745 (inactive). With CUACCGUAACAACCGAAAATT against SCN10A the figure was -0.401 (inactive); with AGAUCGACGUGAUCAAGCATT against GNAS, -0.531 (inactive).

Consider CAGCAACCAUGGAAAUCGATT against MYST4, for which the median seed-adjusted z-score is 0.138 (inactive).

For GCUUUGACCUUCUUAGCAATT against SMARCAL1, the median seed-adjusted z-score is -0.145 (inactive). GGACCGAAGUCAAUGGUUUTT against SMC2: the median seed-adjusted z-score was -0.052 (inactive).

With GCUUCACCAGGGACGUGAATT against CD1D, the median seed-adjusted z-score is -0.579 (inactive). As to GGGACAUUUCCAAAUGGAATT against ARL6IP5, the median seed-adjusted z-score was -0.202 (inactive). With GCUGAGAUUUUCAAUAAGATT against NR1H4 the figure was -0.056 (inactive); with ACGACUGCCUGGUCUUAAATT against ADAP2, -1.1 (active); with CCACCAAAGUUCACCCUGATT against LMNA, -0.409 (inactive). With CCAGGUCCCUAAUCAUGGATT against NOXA1 the figure was -0.441 (inactive); with GUACCAGUCCAGUCCAUGATT against CDKN2D, -0.455 (inactive); with GGGCAAAGCGAAACGCAAATT against ZNF536, -0.295 (inactive).

Consider CAGGAUAUCGAAUCCCUAATT against PPFIA2, for which the median seed-adjusted z-score was 0.176 (inactive).

On to GGAUUCAUCCUUACCCUCATT against PPP2R4, for which the median seed-adjusted z-score was 0.318 (inactive). With CAAGAGUUAUGGUCUGGGATT against GCM1 the figure was 0.0197 (inactive). Consider GGUCAUGCAGAUUAUGUUATT against TUFM, for which the median seed-adjusted z-score was 1.07 (active). As for GCAUGUUGGUUCACUAUGATT against TPST1, the median seed-adjusted z-score was -0.00547 (inactive). GAGAGUAAAUAUGCGAAUATT against ATP8B1: the median seed-adjusted z-score is 0.357 (inactive).

With GGAGUUUCCCAUCAAACGATT against PADI4, the median seed-adjusted z-score is 0.417 (inactive).

Consider GGCCUUACUUAUUUGUGGATT against MAP2K5, for which the median seed-adjusted z-score is 0.986 (inactive).

As for GCAUGCUGUUAGCCGAUAATT against TOMM70A, the median seed-adjusted z-score is 0.0717 (inactive). Turning to CAAUCGUCAUAAUGUCUAUTT against A2M, the median seed-adjusted z-score was -1.96 (active). For GGAAGAAUAUGUUUAGAUATT against UBE2N, the median seed-adjusted z-score was 0.995 (inactive). Regarding GGAGUUUGUUUGCAAGUAUTT against RREB1, the median seed-adjusted z-score is -0.414 (inactive). On to CUCUGAUUAUCAUGAGAUATT against SRGAP2, for which the median seed-adjusted z-score is 0.0323 (inactive). With GGACGUACAGUGGUGGUAATT against ABCA3 the figure was -0.363 (inactive); with CUACAAAUCCCUUACCAAUTT against TRDMT1, 0 (inactive); with CGAUGUUGAAGUUACACCATT against ATP13A4, -1.09 (active).

As for CAGUUGCCUAUAUCCUAUATT against TDRKH, the median seed-adjusted z-score is -0.434 (inactive).

Regarding CGAUAAUCUGGGCUACAGATT against ADD1, the median seed-adjusted z-score was -0.0129 (inactive). Consider CCACUGGAAUGGUACUUAUTT against UBR1, for which the median seed-adjusted z-score is -0.775 (inactive). With GGAUGGGAACAACCCUGCATT against HMGN4 the figure was -0.0471 (inactive); with AGAUGAAACUUCUACUGAATT against POLR2H, -2.74 (active). With CUAUCGACAUCAAGAGUUUTT against PSPC1 the figure was 0.0612 (inactive); with UGACCUACGAGGAAAUUCATT against PFKFB4, 0.149 (inactive). For the sequence CUGUCGCUGUCUGACCAGATT against ESRRA, the median seed-adjusted z-score is -0.833 (inactive).

Take CGUUAUGCCUGGUCUCCUATT against SPPL3: the median seed-adjusted z-score was 0.652 (inactive). As to CCCUACAUAGGAAACCUGUTT against PKD1L2, the median seed-adjusted z-score is -1.17 (active).

As to GAUCACGUUUGACAACAAATT against MCOLN1, the median seed-adjusted z-score was -0.522 (inactive). With CCAGGUCUCGAAAACCAAATT against EN2 the figure was 0.319 (inactive). On to CGAUGGACAGUGUCUCUUATT against ALG6, for which the median seed-adjusted z-score is 0.106 (inactive). As for GGAUGUCUCAUUACACCAUTT against TGFBR3, the median seed-adjusted z-score was 0.285 (inactive). As to AGUUGGGAUUAAUACUUCATT against CCL7, the median seed-adjusted z-score was 0.23 (inactive). Regarding GGUUGUAACUGCAAGAUCATT against TIMP3, the median seed-adjusted z-score is -1.05 (active).

For CAAACGUGGACUGUCCAAATT against CA4, the median seed-adjusted z-score was 0.0549 (inactive). Consider GUACCCAAGUAACAACUGUTT against CXCL11, for which the median seed-adjusted z-score was -0.135 (inactive). As to GCUUUGUGAACGACAAUUATT against RABGGTB, the median seed-adjusted z-score is -0.856 (inactive). Regarding UCCUCUAAAAAUUACAGUATT against TUBB2A, the median seed-adjusted z-score was 1.03 (active).

In the case of GACCUAUCCUUGCACCAGATT against ECT2, the median seed-adjusted z-score is 0.04 (inactive). Turning to CUAUAAGUCUAGUAGCAAATT against WNK2, the median seed-adjusted z-score is 0.212 (inactive). Regarding GAAACCAAGUCAUAUGAAATT against CRTAP, the median seed-adjusted z-score is 0.581 (inactive). With GAGAUUCAAAGAAUAGUAATT against RASSF6, the median seed-adjusted z-score was -0.592 (inactive). As for GCAUUACCGCGAUGAAUUATT against DNAI1, the median seed-adjusted z-score is -0.783 (inactive).

Turning to CUCUAACCGUGGUUCCAGATT against SUPT16H, the median seed-adjusted z-score was 1.2 (active). With CCAAGGACCUGGUCUGAAATT against CUGBP1, the median seed-adjusted z-score was 0.086 (inactive). Turning to GCAGCUAUCUCUGUACAGATT against MAPK8IP3, the median seed-adjusted z-score is 0.734 (inactive). Take CCAUCUACAUCAGAGUCCATT against BTN1A1: the median seed-adjusted z-score was 0.291 (inactive). As to GGGACUUCAUGUUCGAGCATT against DNAI2, the median seed-adjusted z-score was 0.12 (inactive). With CUAGAGUCGCUGUUGAAGATT against DRAP1 the figure was 1.08 (active). Turning to UGCUGGUGUUUAAACCCAUTT against C5AR1, the median seed-adjusted z-score was 0.366 (inactive).
